Source: PubChem BioAssay (NCATS)
Records with an inconclusive call do not appear. Calls of active or inactive are those of the source. Unless noted, calls follow the shape of the dose curve; as a rule, active = well fitted curve in the direction sought with a large enough effect; inconclusive = small, poorly fitted or top-dose-only effect, or another doubt; inactive = no such curve, though single readings can be large; an effect the other way counts as inactive or inconclusive.

What was measured:
[1] = biological target: Lysosomal acid glucosylceramidase (Homo sapiens) (UniProt P04062); assay: Glucocerebrosidase-p2 (AID 348; in the data active = potency below about 10 µM; also: potency is read from the fitted curve at half-maximal effect); conditions: purified GBA, blue fluorogenic substrate, 40 min
Procedure, shortened: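 Compounds titrated from 0.6 nM upwards against 0.2 nM enzyme in pH 5.9 citric acid/KH2PO4, taurocholate, tween-20; blue fluorogenic substrate 80 uM, 40 min room temperature, stopped and read Ex 365/Em 440 for AC50.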

[2] = NFAT Signaling Pathway (AID 444; active = well fitted curve in either direction with a large enough effect, not every such curve was filed as active;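 also: carbachol stimulus at about its EC50 of 1 µM final; % is scaled to controls: 0 for no effect and ±100 for the full control effect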); conditions: Jurkat NFAT-bla M1, carbachol, beta-lactamase ratio, 5 h; at 7.69 µM (top of the series) unless noted
Procedure, shortened: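 Jurkat cells carrying an NFAT-driven β-lactamase reporter and co-transfected muscarinic M1 receptor were treated with compound plus carbachol (1 uM final, an EC50 level) for 5 h at 37 °C. CCF4 loading followed for 1 h at RT; 460/530 nm ratio gave %activity.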

[3] = biological target: Glucocorticoid receptor (Homo sapiens) (UniProt P04150); assay: GR-GFP Redistribution (AID 450;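 active = compounds whose dose series gives a full or clear partial fitted curve of increased nuclear translocation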; also: potency is read from the fitted curve at half-maximal effect); conditions: U2OS GR-GFP nuclear translocation, laser cytometry, 2 h
[4] = biological target: Glucocorticoid receptor (Homo sapiens) (UniProt P04150); assay: GR-EFC Redistribution (AID 451; calls by dose curve; also: potency is read from the fitted curve at half-maximal effect); conditions: CHO-K1 GR-EFC translocation, beta-gal luminescence, 2 h
Procedure, shortened: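 CHO-K1 cells stably expressing nuclear-localized β-gal enzyme acceptor and GR fused C-terminally to the enzyme donor fragment; ligand-driven nuclear translocation restores β-gal by complementation. Compounds titrated up to 46 uM final, 2 h at 37 °C; luminescence read.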

[5] = biological target: Mitogen-activated protein kinase 10 (Mus musculus) (UniProt Q61831); assay: JNK3 AlphaScreen Assay (AID 530; active = well fitted curve in either direction with a large enough effect, not every such curve was filed as active;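 also: kinase came from lysate of stimulated human HepG2 cells; signal reports phosphorylation of biotinylated GST-cJun 1-79 at Ser73 with 10 µM ATP; % is scaled to controls: 0 for no effect and ±100 for the full control effect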); conditions: JNK3 lysate, c-Jun phosphorylation; series mostly up to 57.1 µM
Procedure, shortened: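 JNK3 came from HepG2 lysates pre-activated with IL-1beta and TNF-alpha and phosphorylated biotinylated GST-cJun (1-79) at 10 uM ATP, pH 7.6, room temperature. Compounds were titrated. AlphaScreen signal used anti-phospho-cJun (Ser73) antibody.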

[6] = qHTS Assay for Lipid Storage Modulators (AID 1519; calls by dose curve); conditions: Drosophila S3 cells, BODIPY lipid droplet/cell ratio, laser cytometry, cells loaded with oleic acid; for activity change, negative = inhibition: at 57.5 µM (top of the series)
Procedure, shortened: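 Cells seeded at 5,000 per well were treated with compounds over a concentration series and loaded with oleic acid (400 uM, as added). Lipid droplet fluorescence (488 nm excitation, 500-530 nm channel) was read by laser-scanning cytometry and normalized to 20 uM Triacsin C.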

[7] = biological target: Dual specificity protein kinase CLK4 (Homo sapiens) (UniProt Q9HAZ1); assay: qHTS Assay for Inhibitors of CDC-like Kinase 4 (Kinase-Glo Assay) (AID 1770); conditions: recombinant Clk4, Kinase-Glo ATP depletion luminescence; series mostly up to 66.7 µM; also: nearly all actives have a fitted effect of over 65% in size; also: potency is read from the fitted curve at half-maximal effect
Procedure, shortened: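 Inhibition was judged from remaining ATP, measured by Ultra-Glo luciferase bioluminescence after Clk4 (25 nM) had acted on RS peptide at 1 uM ATP for 4.5 hours, room temperature.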

[8] = biological target: Dual specificity protein kinase CLK4 (Homo sapiens) (UniProt Q9HAZ1); assay: qHTS Assay for Inhibitors of CDC-like Kinase 4 (ADP-Glo Assay) (AID 1771); conditions: recombinant CLK4, ADP-Glo luminescence; series mostly up to 80 µM; also: potency is read from the fitted curve at half-maximal effect; nearly all actives have a fitted effect of over 70% in size
Procedure, shortened: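 Clk4 (25 nM) was incubated 1 hr at room temperature with 100 uM RS repeat peptide and 1 uM ATP in buffer with 2 mM MgCl2, 0.5 mM EGTA, 2.5 mM DTT. ADP formed was quantified by ADP-Glo luminescence.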

[9] = biological target: Ubiquitin carboxyl-terminal hydrolase 1 (Homo sapiens) (UniProt O94782); assay: Inhibitors of USP1/UAF1: Pilot qHTS (AID 504865); conditions: purified USP1/UAF1, Ub-rhodamine cleavage fluorescence; series mostly up to 54.9 µM;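 also: rhodamine fluorescence freed from ubiquitin-rhodamine substrate followed over time; top concentration of the series differs between compounds; % is scaled to controls: 0 for no effect and ±100 for the full control effect; nearly all actives have a fitted effect of over 35% in size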
Procedure, shortened: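 Kinetic fluorescence assay: 1nM USP1/UAF1, 15 min compound preincubation, then 150nM Ub-Rho; 480/540 nm.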

[10] = Primary qHTS for small molecule stabilizers of the endoplasmic reticulum resident proteome: Secreted ER Calcium Modulated Protein (SERCaMP) assay (AID 1508630); conditions: SH-SY5Y GLuc-SERCaMP (Gaussia luciferase released on ER calcium loss) secretion, thapsigargin, luminescence; series mostly up to 38.4 µM; also: % is scaled to controls: 0 for no effect and ±100 for the full control effect
Procedure, shortened: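 GLuc-SERCaMP-expressing SH-SY5Y cells, pretreated 16 h with compound, are challenged with thapsigargin to empty ER calcium stores; after 4 h, coelenterazine is added directly to the medium and luminescence is imaged.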

[11] = AP1 Signaling Pathway (AID 357; active = well fitted curve in either direction with a large enough effect, not every such curve was filed as active;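 also: ME-180 reporter cells stimulated with EGF at its EC50 level; % is scaled to controls: 0 for no effect and ±100 for the full control effect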); conditions: ME-180 AP-1-bla reporter, EGF-induced, beta-lactamase ratio, 5 h; at 7.69 µM (top of the series) unless noted
Procedure, shortened: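 A ratiometric CCF4 readout (405 nm excitation; 460 and 530 nm emission) quantified AP-1-driven beta-lactamase in ME-180 cells after 5 h with compound and EC50 EGF; AC50 values were derived for activators and inhibitors.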

[12] = biological target: Cytochrome P450 1A2 (Homo sapiens) (UniProt P05177); assay: p450-cyp1a2 (AID 410; calls by dose curve; also: potency is read from the fitted curve at half-maximal effect); conditions: recombinant CYP1A2, luciferin-ME demethylation, luminescence; series mostly up to 57 µM
Procedure, shortened: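 Human CYP1A2 (20nM) demethylated Luciferin-ME at its Km (100uM) in 100mM KPO4. After 10 min compound preincubation, NADPH regeneration ran the reaction 60 min at room temperature. Luciferin was read by luminescence, normalized to 57 uM furafylline.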

[13] = Stat Signaling Pathway (AID 446; active = well fitted curve in either direction with a large enough effect, not every such curve was filed as active); conditions: ME-180 SIE beta-lactamase reporter, IL-6 stimulated, 5 h; at 7.69 µM (top of the series) unless noted
Procedure, shortened: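 IL-6/STAT signaling read in ME-180 cells via an SIE beta-lactamase reporter. Stimulus was 40 pM IL-6 (its AC50) for 5 hrs, so both activation and inhibition register.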

[14] = biological target: 3',5'-cyclic-AMP phosphodiesterase 4B (Homo sapiens) (UniProt Q07343); assay: qHTS Assay for Inhibitors of PDE-IV (AID 607; active = well fitted activation curve with a large enough effect in the main read-out, with a control signal flat, not every such curve was filed as active; also: % of control where 0% means no effect); conditions: HEK293 ACTOne CNG channel cells, membrane potential fluorescence; series mostly up to 22.9 µM
Procedure, shortened: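 Live HEK293 cells with a modified cyclic nucleotide-gated (CNG) channel report intracellular cAMP via membrane-potential dye fluorescence (ex 535/em 590 nm). Endogenous PDE-IV was targeted. Compounds were tested at up to 22.9 uM final; RO 20-1724 100 uM served as control.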

[15] = biological target: Cytochrome P450 3A4 (Homo sapiens) (UniProt P08684); assay: qHTS Assay for Inhibitors and Substrates of Cytochrome P450 3A4 (AID 884); conditions: recombinant CYP3A4, Luciferin-PPXE luminescence; series mostly up to 57.1 µM; also: potency is read from the fitted curve at half-maximal effect; nearly all actives have a fitted effect of over 50% in size
Procedure, shortened: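 20 nM human CYP3A4 with 25 uM Luciferin-PPXE (at KM) in 200 mM KPO4, preincubated 10 min with compound; NADPH regeneration started a 60 min RT reaction. Luciferin detected by luminescence, normalized to 57 uM ketoconazole as full inhibition.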

[16] = biological target: Cytochrome P450 3A4 (Homo sapiens) (UniProt P08684); assay: qHTS Assay for Activators of Cytochrome P450 3A4 (AID 885); conditions: recombinant CYP3A4, Luciferin-PPXE luminescence, 60 min; series mostly up to 57.1 µM; also: nearly all actives have a fitted effect of over 65% in size
Procedure, shortened: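 Quantitative HTS format: compounds preincubated with 20nM human CYP3A4 and Luciferin-PPXE substrate at KM, reaction started by NADPH regeneration, stopped after 60 min, luciferase luminescence read 20 min later.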

[17] = biological target: Dual specificity protein kinase CLK4 (Homo sapiens) (UniProt Q9HAZ1); assay: qHTS Assay for Inhibitors of CDC-like Kinase 4 (ADP-FP Assay) (AID 1795); conditions: Transcreener ADP fluorescence polarization; series mostly up to 50 µM;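 also: recombinant human CLK4 phosphorylating RS repeat peptide at 1 µM ATP; % is scaled to controls: 0 for no effect and ±100 for the full control effect; nearly all actives have a fitted effect of over 60% in size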
Procedure, shortened: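 Inhibition of ADP formation by 6.25 nM Clk4 is measured using 1 uM ATP and 100 uM RS repeat peptide over one hour. Produced ADP displaces a fluorescent tracer from antibody, lowering polarization.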

[18] = qHTS Assay for Identification of Small Molecule Agonists for Hypoxia Response Element Signaling Pathway (AID 914; active = well fitted activation curve with a large enough effect in the signal ratio, with a control signal flat, not every such curve was filed as active; the % refers to the signal ratio; also: % of control where 0% means no effect); conditions: ME-180 (cervical carcinoma) HRE-bla reporter, beta-lactamase ratio, CoCl2, 17 h; activation: stronger effect = higher value
Procedure, shortened: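 HRE-bla ME-180 assay for agonist-like enhancement of an EC50 CoCl2 stimulus: 17 h at 37 degrees Celsius, CCF4 for 2.5 h, ratiometric 460/530 nm signal converted to %Activity and fitted to AC50.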

[19] = measured here: cell count channel max response
[20] = measured here: lipid channel max response

Sequence of Cytochrome P450 1A2 (Homo sapiens) (P05177 whole entry, looked up): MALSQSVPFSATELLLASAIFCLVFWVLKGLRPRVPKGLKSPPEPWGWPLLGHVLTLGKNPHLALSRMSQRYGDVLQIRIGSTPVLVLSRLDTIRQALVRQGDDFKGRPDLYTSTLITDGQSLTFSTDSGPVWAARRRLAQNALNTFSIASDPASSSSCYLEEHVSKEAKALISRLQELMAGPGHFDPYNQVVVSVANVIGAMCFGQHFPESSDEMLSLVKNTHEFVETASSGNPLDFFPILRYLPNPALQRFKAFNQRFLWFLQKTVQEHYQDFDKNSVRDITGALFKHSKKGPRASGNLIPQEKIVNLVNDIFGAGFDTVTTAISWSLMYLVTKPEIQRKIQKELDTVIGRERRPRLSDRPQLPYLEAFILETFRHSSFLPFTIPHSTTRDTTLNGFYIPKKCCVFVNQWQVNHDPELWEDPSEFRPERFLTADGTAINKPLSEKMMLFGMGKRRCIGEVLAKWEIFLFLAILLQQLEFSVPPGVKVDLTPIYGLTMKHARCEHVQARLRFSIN
Sequence of Glucocorticoid receptor (Homo sapiens) (P04150 whole entry, looked up, the tested form may be a part): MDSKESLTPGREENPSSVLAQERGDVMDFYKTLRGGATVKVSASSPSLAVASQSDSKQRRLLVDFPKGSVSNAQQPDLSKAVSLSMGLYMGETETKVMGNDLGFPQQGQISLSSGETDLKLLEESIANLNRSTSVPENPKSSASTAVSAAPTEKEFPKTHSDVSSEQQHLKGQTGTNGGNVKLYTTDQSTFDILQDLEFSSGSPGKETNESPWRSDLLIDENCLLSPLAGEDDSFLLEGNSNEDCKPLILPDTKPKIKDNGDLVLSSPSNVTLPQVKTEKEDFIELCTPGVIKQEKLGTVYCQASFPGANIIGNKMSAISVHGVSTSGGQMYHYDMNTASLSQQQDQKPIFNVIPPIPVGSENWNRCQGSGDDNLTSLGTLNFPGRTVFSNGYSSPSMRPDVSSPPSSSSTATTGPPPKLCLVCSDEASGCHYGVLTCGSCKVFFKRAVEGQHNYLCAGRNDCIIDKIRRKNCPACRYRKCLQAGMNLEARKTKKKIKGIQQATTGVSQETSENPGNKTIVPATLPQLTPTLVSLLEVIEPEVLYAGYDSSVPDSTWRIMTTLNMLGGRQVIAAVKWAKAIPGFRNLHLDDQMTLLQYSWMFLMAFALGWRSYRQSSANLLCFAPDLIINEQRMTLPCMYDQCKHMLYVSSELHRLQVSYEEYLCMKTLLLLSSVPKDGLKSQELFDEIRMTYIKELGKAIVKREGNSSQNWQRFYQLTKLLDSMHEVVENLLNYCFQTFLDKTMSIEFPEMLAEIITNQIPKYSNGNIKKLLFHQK
Sequence of Cytochrome P450 3A4 (Homo sapiens) (P08684 whole entry, looked up): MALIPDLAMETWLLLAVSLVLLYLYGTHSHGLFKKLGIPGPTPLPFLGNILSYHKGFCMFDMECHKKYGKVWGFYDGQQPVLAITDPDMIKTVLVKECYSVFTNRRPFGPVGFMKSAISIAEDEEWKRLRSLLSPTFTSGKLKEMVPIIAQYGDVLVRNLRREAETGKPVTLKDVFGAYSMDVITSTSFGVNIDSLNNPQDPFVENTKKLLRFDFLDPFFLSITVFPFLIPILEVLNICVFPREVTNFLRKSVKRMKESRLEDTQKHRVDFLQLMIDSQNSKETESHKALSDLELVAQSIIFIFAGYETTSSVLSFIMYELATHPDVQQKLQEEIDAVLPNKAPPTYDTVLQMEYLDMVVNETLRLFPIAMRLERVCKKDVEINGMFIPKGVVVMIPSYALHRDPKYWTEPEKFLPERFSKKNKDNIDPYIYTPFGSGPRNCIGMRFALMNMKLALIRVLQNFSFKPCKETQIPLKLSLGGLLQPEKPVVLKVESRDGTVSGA
Sequence of Dual specificity protein kinase CLK4 (Homo sapiens) (Q9HAZ1 whole entry, looked up): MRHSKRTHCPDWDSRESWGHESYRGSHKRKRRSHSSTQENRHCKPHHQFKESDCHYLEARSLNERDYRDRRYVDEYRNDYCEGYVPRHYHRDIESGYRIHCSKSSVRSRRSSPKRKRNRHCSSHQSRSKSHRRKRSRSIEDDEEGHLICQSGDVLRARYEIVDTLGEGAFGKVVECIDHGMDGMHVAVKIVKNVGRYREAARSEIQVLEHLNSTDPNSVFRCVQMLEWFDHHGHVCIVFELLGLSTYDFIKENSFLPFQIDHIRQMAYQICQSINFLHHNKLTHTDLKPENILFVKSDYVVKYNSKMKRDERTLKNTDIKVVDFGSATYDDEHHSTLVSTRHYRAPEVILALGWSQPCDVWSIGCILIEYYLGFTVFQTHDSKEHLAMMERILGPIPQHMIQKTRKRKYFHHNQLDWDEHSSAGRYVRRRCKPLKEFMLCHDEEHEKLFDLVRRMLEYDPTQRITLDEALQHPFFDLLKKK
Sequence of Lysosomal acid glucosylceramidase (Homo sapiens) (P04062 whole entry, looked up): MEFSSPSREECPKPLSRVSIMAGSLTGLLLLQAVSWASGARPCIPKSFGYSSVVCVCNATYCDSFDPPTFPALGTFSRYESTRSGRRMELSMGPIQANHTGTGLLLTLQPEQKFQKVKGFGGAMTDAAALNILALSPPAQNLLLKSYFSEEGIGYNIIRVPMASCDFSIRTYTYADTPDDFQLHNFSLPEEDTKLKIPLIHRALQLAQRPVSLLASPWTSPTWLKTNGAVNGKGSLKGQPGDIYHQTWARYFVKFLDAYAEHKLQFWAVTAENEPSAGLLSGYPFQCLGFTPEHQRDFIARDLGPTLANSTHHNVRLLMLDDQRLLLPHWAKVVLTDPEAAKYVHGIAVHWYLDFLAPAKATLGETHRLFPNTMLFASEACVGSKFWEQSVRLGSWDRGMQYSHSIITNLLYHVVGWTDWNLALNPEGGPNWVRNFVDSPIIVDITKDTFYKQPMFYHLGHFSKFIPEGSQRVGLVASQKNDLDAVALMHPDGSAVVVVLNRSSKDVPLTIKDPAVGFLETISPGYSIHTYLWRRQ
Sequence of 3',5'-cyclic-AMP phosphodiesterase 4B (Homo sapiens) (Q07343 whole entry, looked up): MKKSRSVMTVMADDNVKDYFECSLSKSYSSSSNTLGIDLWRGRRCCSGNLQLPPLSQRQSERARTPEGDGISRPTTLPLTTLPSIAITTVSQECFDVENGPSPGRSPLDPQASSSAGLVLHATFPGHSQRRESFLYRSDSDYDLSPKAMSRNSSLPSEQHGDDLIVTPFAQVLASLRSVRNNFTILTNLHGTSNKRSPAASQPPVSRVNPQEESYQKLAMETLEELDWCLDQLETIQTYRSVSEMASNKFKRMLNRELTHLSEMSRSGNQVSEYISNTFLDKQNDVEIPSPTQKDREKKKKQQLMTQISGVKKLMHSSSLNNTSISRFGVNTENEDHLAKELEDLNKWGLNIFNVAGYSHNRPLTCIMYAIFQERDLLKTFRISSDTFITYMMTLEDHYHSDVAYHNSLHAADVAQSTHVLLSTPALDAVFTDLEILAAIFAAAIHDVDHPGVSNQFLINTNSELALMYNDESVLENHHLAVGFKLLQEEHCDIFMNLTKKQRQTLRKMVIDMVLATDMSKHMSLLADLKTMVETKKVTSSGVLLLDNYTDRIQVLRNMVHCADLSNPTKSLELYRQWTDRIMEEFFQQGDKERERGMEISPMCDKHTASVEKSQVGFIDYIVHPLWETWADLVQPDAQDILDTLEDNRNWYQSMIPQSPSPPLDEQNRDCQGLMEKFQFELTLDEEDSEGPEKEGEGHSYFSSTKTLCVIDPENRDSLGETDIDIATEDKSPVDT
Sequence of Ubiquitin carboxyl-terminal hydrolase 1 (Homo sapiens) (O94782 whole entry, looked up): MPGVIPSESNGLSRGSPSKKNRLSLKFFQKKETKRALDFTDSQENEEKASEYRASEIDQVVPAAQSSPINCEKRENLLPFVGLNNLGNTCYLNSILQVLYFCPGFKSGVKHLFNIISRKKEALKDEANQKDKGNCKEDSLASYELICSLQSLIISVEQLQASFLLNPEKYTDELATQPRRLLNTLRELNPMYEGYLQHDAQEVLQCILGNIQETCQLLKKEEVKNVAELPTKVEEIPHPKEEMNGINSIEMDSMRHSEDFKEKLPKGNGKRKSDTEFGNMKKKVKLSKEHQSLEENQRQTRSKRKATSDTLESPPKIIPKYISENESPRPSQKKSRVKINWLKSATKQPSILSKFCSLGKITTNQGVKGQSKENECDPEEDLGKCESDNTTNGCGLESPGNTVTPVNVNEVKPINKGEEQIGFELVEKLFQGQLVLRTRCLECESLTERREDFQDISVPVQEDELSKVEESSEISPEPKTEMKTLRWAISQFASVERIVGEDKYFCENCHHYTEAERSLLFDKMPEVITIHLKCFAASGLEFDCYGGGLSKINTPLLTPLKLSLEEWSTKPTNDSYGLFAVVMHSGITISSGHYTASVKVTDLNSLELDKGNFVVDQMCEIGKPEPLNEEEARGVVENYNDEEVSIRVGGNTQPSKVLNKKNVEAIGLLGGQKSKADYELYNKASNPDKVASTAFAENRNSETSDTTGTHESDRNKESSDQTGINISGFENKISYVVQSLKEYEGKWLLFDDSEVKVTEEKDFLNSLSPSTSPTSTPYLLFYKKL

COc1cccc(Nc2ncc3ncc(=O)n(CCc4ccccc4)c3n2)c1
active: Potency [7] 0.1 µM | Potency [8] 0.282 µM
-19.1%: max response [6, 20]
-10.9%: max response [6, 19]
inactive: Potency [1] > 11.4 µM | activity change, negative = inhibition [2] 4.6% | Potency [3] > 9.22 µM | Potency [4] > 46 µM | outcome [5] | activity change, negative = inhibition [6] -5.96% | Potency [9] | Potency [10]

CN(C)C(=O)c1ccc(-c2cncnc2NCCc2cnc[nH]2)cc1
30.3%: max response [6, 20]
inactive: Potency [1] > 11.4 µM | activity change, negative = inhibition [11] -9.74% | activity change, negative = inhibition [2] 18.2% | activity, negative = inhibition [13] -26.8% | Potency [3] > 46 µM | outcome [5] | Potency [14] | Potency [16] | activity change, negative = inhibition [6] 3.4% | Potency [7] | Potency [17] | Potency [9] | Potency [10]
29.1%: max response [6, 19]
active: Potency [12] 12.6 µM | Potency [15] 6.31 µM

CCNc1ncc2nc(C)c(=O)n(CCC#N)c2n1
inactive: Potency [1] > 11.4 µM | activity change, negative = inhibition [11] -5.37% | activity change, negative = inhibition [2] 8.37% | activity, negative = inhibition [13] -4.05% | Potency [3] > 9.22 µM | Potency [4] > 46 µM | outcome [5] | Potency [14] | activity change, negative = inhibition [6] 3.22% | Potency [7] | Potency [17] | Potency [9] | Potency [10]
-0.74%: max response [6, 19]
2.02%: max response [6, 20]
active: Potency [12] 12.6 µM

CN1CCN(c2ncc3nc(CCc4ccccc4)c(=O)n(C4CC4)c3n2)CC1
15.9%: max response [6, 19]
active: Potency [12] 12.6 µM
14.9%: max response [6, 20]
inactive: Potency [1] > 11.4 µM | activity change, negative = inhibition [11] 10.3% | activity change, negative = inhibition [2] 15.1% | activity, negative = inhibition [13] -7.8% | Potency [3] > 9.22 µM | Potency [4] > 46 µM | outcome [5] | Potency [14] | Potency [16] | activation [18] -5.15% | activity change, negative = inhibition [6] 1.8% | Potency [7] | Potency [17] | Potency [9] | Potency [10]

N#CCCn1c(=O)c(-c2ccc(Cl)cc2)nc2cnc(Oc3ccccc3)nc21
19.6%: max response [6, 19]
24.2%: max response [6, 20]
inactive: Potency [1] > 11.4 µM | activity change, negative = inhibition [11] -26.3% | activity change, negative = inhibition [2] -9.95% | activity, negative = inhibition [13] -6.74% | Potency [3] > 9.22 µM | Potency [4] > 46 µM | outcome [5] | Potency [14] | activity change, negative = inhibition [6] 4.78% | Potency [7] | Potency [17] | Potency [9] | Potency [10]
active: Potency [12] 0.501 µM

CN(C)c1ccc(-c2ccc3ncnc(-n4ccnc4)c3c2)cc1
4.81%: max response [6, 19]
9.84%: max response [6, 20]
active: Potency [12] 0.316 µM | Potency [7] 3.16 µM | Potency [8] 4.47 µM
inactive: Potency [1] > 11.4 µM | activity, negative = inhibition [13] -10% | Potency [3] > 46 µM | Potency [4] > 46 µM | outcome [5] | Potency [14] | Potency [16] | activity change, negative = inhibition [6] 7.19% | Potency [9] | Potency [10]
